# PMC5540273 (PLoS ONE, 2017)
# System: KIT
# 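Further: kd values determined as follow-up on hits from a single-replicate KINOMEscan panel screen.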
row,SMILES,Kd
1,CC(C)(C)c1ccc(C(=O)Nc2cn3cc(-c4ccccc4)ccc3n2)cc1,> 10 µM
2,COc1ccc(-n2cnc3c(N)ncnc32)cc1 [SKF-97236],0.2 µM
3,Cl.NS(=O)(=O)c1cccc(Nc2cc(-c3ccc(F)cc3)n[nH]2)c1 [GW824645],0.016 µM
4,CCCNC(=O)Nc1ccc(Oc2ncnc3ccn(C)c23)cc1,0.067 µM
5,COc1cc2nccc(Nc3ccc(OCc4ccc(NC(C)=O)cc4)cc3)c2cc1OC.Cl [GW440135],0.0074 µM
6,Nc1n[nH]c2ncc(-c3ccccc3)cc12 [SB-517081],0.092 µM
